The text below walks through data of PubChem BioAssay.

Calls of active or inactive are those of the source. Unless noted, how the calls were made is not given here.

Assay [1] in a line: resazurin metabolic signal in HepG2 cells – cell-based, resazurin fluorescence, 24 h, PK04 Diversity Set, profiling panel (AID 1172). Further: test concentration not given here. Conditions: HepG2 viability, higher = more signal. On the technique in general: Resazurin is reduced to fluorescent resorufin, in cell work by metabolically active cells.
Assay [2] in a line: budding yeast growth changes without added modifier – OD600, strain BY4716, 24 h, basal condition, primary screen (AID 1173). Conditions: S. cerevisiae BY4716 growth, OD600, 24 h; higher = more signal, called active from +8 up or from −8 down.
Assay [3] can be described thus: viability profiling in MM1S myeloma cells – cell-based, resazurin fluorescence, basal, 24 h, PK04 Diversity Set, profiling panel (AID 1174).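 Further: MM1S multiple myeloma cell line; test concentration not given here.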 Conditions: higher = more signal, called active from +8 up or from −8 down.
Assay [4] has as its target Dihydroorotate dehydrogenase (quinone), mitochondrial (Plasmodium falciparum (isolate 3D7)) (UniProt Q08210). Nature of the assay: inhibition of P. falciparum DHODH – biochemical, C-terminal His tag, absorbance 600 nm, primary screen (AID 1175).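 Further: recombinant parasite enzyme with a five histidine tag at its C terminus; test concentration not given here.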 Conditions: PfDHODH enzyme, DCIP absorbance 600 nm; higher = more signal, called active from +8 up or from −8 down.
A short description of assay [5]: inhibition of PAO1 biofilm formation – strain PAO1, LB-PBS medium, absorbance 600 nm, primary screen (AID 1176). Further: test concentration not given here. Conditions: P. aeruginosa PAO1 growth/biofilm, A600, 12 h; higher = more signal.
Assay [6] can be described thus: growth modulation of vineyard yeast isolate – strain RM11-1a, OD600, basal, 24 h, primary screen (AID 1177).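 Further: cultures grown under basal conditions with no added stressor; test concentration not given here.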 Conditions: S. cerevisiae RM11-1a growth, OD600, 24 h; higher = more signal, called active from +8 up or from −8 down.
Assay [7] in a line: growth of efflux-deficient E. coli DRC39 – strain DRC39, OD650, 24 h, E. coli filamentation inducers, primary screen (AID 1178).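 Further: growth measured as culture turbidity by optical density at 650 nm; test concentration not given here.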 Conditions: E. coli DRC39 acrAB, higher = more signal, called active from +8 up or from −8 down.
Assay [8] is described as follows: growth of efflux-deficient E. coli DRC39 – strain DRC39, OD650, 48 h, E. coli filamentation inducers, primary screen (AID 1179).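 Further: screen aims at cell division blockers that make cells filament.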 Conditions: E. coli DRC39 delta-acrAB growth, higher = more signal, called active from +8 up or from −8 down.
A short description of assay [9]: viability profiling in RPMI8226 myeloma cells – cell-based, resazurin fluorescence, basal, 24 h, PK04 Diversity Set, profiling panel (AID 1180).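 Further: RPMI8826 multiple myeloma cell line at 5000 cells per well; test concentration not given here.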 Conditions: higher = more signal.
Assay [10] deals with E3 ubiquitin-protein ligase XIAP (Homo sapiens) (UniProt P98170). Nature of the assay: small molecules binding XIAP protein – biophysical, small-molecule microarray, fluorescence 635 nm, primary screen (AID 1181).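 Further: score merges 667 nm emission and signal to noise over triplicate slides.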 Conditions: higher = more signal.
E3 ubiquitin-protein ligase XIAP (Homo sapiens), sequence (P98170 whole entry, looked up): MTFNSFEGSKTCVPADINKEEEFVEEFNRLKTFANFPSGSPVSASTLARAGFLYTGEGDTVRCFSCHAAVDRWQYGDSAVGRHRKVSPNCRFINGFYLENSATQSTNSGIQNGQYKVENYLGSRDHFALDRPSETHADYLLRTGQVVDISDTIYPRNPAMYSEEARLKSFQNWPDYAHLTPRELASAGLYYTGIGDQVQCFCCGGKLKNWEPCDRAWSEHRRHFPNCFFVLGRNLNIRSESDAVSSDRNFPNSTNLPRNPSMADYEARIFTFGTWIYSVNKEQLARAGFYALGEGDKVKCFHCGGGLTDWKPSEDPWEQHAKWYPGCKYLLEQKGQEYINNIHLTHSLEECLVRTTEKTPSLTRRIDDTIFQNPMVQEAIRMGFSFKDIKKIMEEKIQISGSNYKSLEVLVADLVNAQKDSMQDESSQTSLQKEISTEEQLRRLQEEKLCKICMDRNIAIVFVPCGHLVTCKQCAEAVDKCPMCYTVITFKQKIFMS

Dihydroorotate dehydrogenase (quinone), mitochondrial (Plasmodium falciparum (isolate 3D7)), sequence (Q08210 whole entry, looked up): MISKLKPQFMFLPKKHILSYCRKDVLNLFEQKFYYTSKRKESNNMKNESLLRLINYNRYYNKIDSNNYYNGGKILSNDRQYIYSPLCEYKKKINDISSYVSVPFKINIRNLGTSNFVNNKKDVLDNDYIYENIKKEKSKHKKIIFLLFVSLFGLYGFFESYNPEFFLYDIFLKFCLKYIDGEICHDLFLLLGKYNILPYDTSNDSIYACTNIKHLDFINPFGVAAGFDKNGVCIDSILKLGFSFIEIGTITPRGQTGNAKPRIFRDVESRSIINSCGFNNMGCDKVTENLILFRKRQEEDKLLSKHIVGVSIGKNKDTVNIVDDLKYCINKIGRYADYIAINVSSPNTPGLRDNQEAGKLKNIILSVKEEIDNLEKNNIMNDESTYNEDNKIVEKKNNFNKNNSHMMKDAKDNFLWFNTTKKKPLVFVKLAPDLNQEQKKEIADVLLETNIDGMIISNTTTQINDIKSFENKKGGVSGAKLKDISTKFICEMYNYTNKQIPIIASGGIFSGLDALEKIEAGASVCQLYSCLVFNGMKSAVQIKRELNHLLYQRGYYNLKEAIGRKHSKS

As to `COC(=O)[C@@]1(Cc2ccc(F)cc2)[C@H]2c3cc(C(=O)N4CCCC4)n(CCc4c[nH]c5ccc(OC)cc45)c3C[C@H]2CN1C(=O)c1ccccc1`, the z-score in [1] is -0.946; in [2], 0.813 (inactive); in assay [3], -2.53 (inactive); in assay [5], 3.29 (inactive); in assay [6], 0.622 (inactive); in assay [7], -0.137 (inactive). Besides, the z-score in assay [8] was -0.72 (inactive); in [9], -3.36. Moreover, the composite z-score in [4] was -3.91 (inactive); in assay [10], 0.498.

Regarding `C=C(COC)/C(=C/C[C@@H](OC(=O)c1ccncc1)c1ccc(OCCO)cc1)c1cnc2ccccc2c1`, the z-score in [1] was 0.564; in assay [2], -1.17 (inactive); in assay [3], 0.354 (inactive); in assay [5], -0.0221 (inactive); in [6], -0.0819 (inactive); in assay [7] it was 0.595 (inactive). Moreover, the z-score in assay [8] is 0.436 (inactive); in assay [9], 0.621. The composite z-score in assay [4] was -6.09 (inactive); in [10], 0.0566.

For `C=CCN1C(=O)[C@@]2(O[C@@H](CCn3cc([C@H](O)c4ccccc4)nn3)[C@H]([Si](C)(C)c3ccc(OC)cc3)[C@H]2C)c2ccccc21`, the z-score was -0.986 in [1]; 0.117 (inactive) in assay [2]; -1.83 (inactive) in assay [3]; 0.626 (inactive) in assay [5]; 0.93 (inactive) in [6]; -0.599 (inactive) in assay [7]. The values for the z-score in assay [8] and in [9] were -0.857 (inactive) and -1.97, respectively. In addition, the composite z-score in [4] was -0.198 (inactive); in assay [10] it was 0.144.

Regarding `COC(=O)[C@@]1(Cc2ccc(F)cc2)[C@H]2c3cc(C(=O)N4CCCC4)n(CCF)c3C[C@H]2CN1C(=O)c1ccccc1`, the z-score in assay [1] was -0.282; in [2] it was -0.273 (inactive); in assay [3] it was -0.547 (inactive); in assay [5], 0.84 (inactive); in assay [6] it was 0.24 (inactive); in assay [7], -0.239 (inactive). Also, the z-score in assay [8] is -0.311 (inactive); in [9], -0.185. The values for the composite z-score in assay [4] and in assay [10] were -0.41 (inactive) and -0.233, respectively.

`CC(=O)n1cc(C(O)C2C=CC3C(=O)N(Cc4ccccc4)C(=O)C3N2n2cnnc2)c2ccccc21` (stereo not given): the z-score in assay [1] was -0.227; in assay [2], 0.319 (inactive); in [3] it was -0.929 (inactive); in assay [5], -0.514 (inactive); in [6], -0.371 (inactive); in assay [7] it was -1.34 (inactive). The z-score in [8] is -1.4 (inactive); in assay [9], -1.27. Besides, the figures for the composite z-score in assay [4] and in assay [10] were -0.351 (inactive) and 0.764, respectively.

On to `COc1cc(CO)cc(I)c1O[C@H]1C=C(C(=O)NCCO)C[C@@H](N(Cc2ccc(F)cc2)C(=O)C2CCCO2)[C@@H]1O` (stereo not given in full), for which the z-score is 0.266 in assay [1]; -1.96 (inactive) in assay [2]; 0.695 (inactive) in assay [3]; 0.507 (inactive) in assay [5]; -0.254 (inactive) in assay [6]; 2.94 (inactive) in assay [7]. Moreover, the z-score is 2.03 (inactive) in assay [8] and 0.562 in [9]. Further, the composite z-score in assay [4] was -0.737 (inactive); in assay [10] it was -0.165.

`C=CCC(OC(C)=O)[C@@H]1[C@@H](N(Cc2cc3ccccc3o2)C(=O)Cc2ccc(F)cc2)c2cc(OCCCO)ccc2N1C(=O)c1ccc2ccccc2n1` (stereo not given in full): the z-score in assay [1] was 0.182; in assay [2], -0.44 (inactive); in [3], 0.74 (inactive); in assay [5], 0.243 (inactive); in [6], -0.176 (inactive); in assay [7], 0.106 (inactive). Besides, the z-score in assay [8] was 0.155 (inactive); in assay [9], 0.708. Besides, the composite z-score in assay [4] is -0.235 (inactive); in assay [10] it was -0.217.

Take `C=CC[C@@]1(C(=O)N2CCCCC2)N=C(c2ccc(OCCCO)cc2)O[C@@H]1c1ccccc1`: the z-score in assay [1] was 1.63; in [2], -3.63 (inactive); in [3], 1.6 (inactive); in assay [5] it was -0.441 (inactive); in assay [6], 0.404 (inactive); in assay [7], -0.212 (inactive). Moreover, the values for the z-score in assay [8] and in assay [9] were -0.155 (inactive) and 1.02, respectively. Besides, the composite z-score in [4] was -0.765 (inactive); in assay [10], 0.454.

For the molecule `CN(C)CCCNC(=O)[C@@]1(C)c2ccccc2C(=O)N(Cc2cc(C(F)(F)F)cc(C(F)(F)F)c2)[C@H]1c1ccc(CO)cc1`, the z-score in [1] was -1.19; in [2], -0.808 (inactive); in assay [3] it was -0.244 (inactive); in [5] it was 1.98 (inactive); in [6], 0.874 (inactive); in assay [7], 0.365 (inactive). Moreover, the z-score is -1.39 (inactive) in assay [8] and -0.0867 in assay [9]. Further, the composite z-score in [4] is 0.779 (inactive); in assay [10] it was -0.239.

`[N-]=[N+]=Nc1ccccc1[C@H]1OC(c2ccc(OCCCO)cc2)=N[C@@]1(CCS(=O)(=O)c1ccccc1)C(=O)N1CCCCC1`: the z-score in [1] was 0.186; in [2] it was -0.0728 (inactive); in assay [3], -1.63 (inactive); in assay [5] it was 0.715 (inactive); in assay [6], 0.836 (inactive); in assay [7] it was 0.21 (inactive). Further, the z-score in assay [8] was -0.714 (inactive); in assay [9], -1.64. Moreover, the composite z-score in assay [4] is -0.792 (inactive); in [10], -0.0884.
